The values that follow come from PubChem BioAssay (Tox21).

Inconclusive results are not listed. Where a call stands in place of a potency, no number is given. Calls of active or inactive are those of the source. Calls come from the whole dose curve.

This assay is described as follows: p53 small molecule agonists, cell-based qHTS assay with rat liver microsomes (AID 1963578). Particulars: HCT-116 p53RE-bla, beta-lactamase ratio, 16 h; series mostly up to 66 µM. From the text:
U.S. Tox21 Program National Center for Advancing Translational Sciences [NCATS] Division of Preclinical Innovation [DPI] U.S. Environmental Protection Agency [EPA] National Institutes of Environmental Health Sciences [NIEHS] National Toxicology Program [NTP] U.S. Food and Drug Administration [FDA] Tox21 Assay Overview: p53, a tumor suppressor protein, is activated following cellular insult, including DNA damage and other cellular stresses. The activation of p53 regulates cell fate by inducing DNA repair, cell cycle arrest, apoptosis, or cellular senescence. The activation of p53, therefore, is a good indicator of DNA damage and other cellular stresses. […] The activation of the reporter gene under culture conditions can be detected by fluorescence intensity. This cell line was used to screen the Tox21 10K compound library in the condition of presence of rat liver microsomes and to identify agonists that activate the p53 signaling pathway after in vitro metabolic activation (Ooka et al., Archive of Toxicology 96:1975-1987, 2022).
Tox21 Assay Protocol Summary: The p53RE-bla cells were dispensed at 4,000cells/3ul/well in 1536-well black-clear bottom plates. After the assay plates were incubated at 37 C, 5% CO2 incubator for 5 hours, 23 nL of compounds dissolved in DMSO, positive controls or DMSO only was transferred to the assay plate. Following compound addition, 3 uL of rat liver microsomes (Molecular Toxicology, Boone, NC) at final concentration of 0.5 mg/mL and 1uL of Beta-Nicotinamide adenine dinucleotide 2-phosphate (NADPH) at final concentration of 0.5 mg/mL were transferred to the assay plate. The plates were incubated at 37 C for 16 hours. 1 uL of LiveBLAzer detection mixture was added to each well and the plates were incubated at room temperature in the dark for 2 h.
(qHTS replaces the single test concentration by a dilution series.)
`CO[Si](CCCNCCNCCN)(OC)OC`: the Potency entry is “inactive”. Consider `CN1CCOCC1`, for which the Potency result was “inactive”.

Consider `CC(=O)Nc1ccc(C)cc1`, for which the Potency entry is “inactive”.

With `CN1N=C(C(N)=O)CCC1=O`, the Potency entry was “inactive”. Turning to `F[Si-2](F)(F)(F)(F)F`, the Potency result is “inactive”.

With `CC[C@]12CCCN3CCc4c(n(c5ccccc45)[C@@](O)(C(=O)OC)C1)[C@@H]32`, the Potency entry is “inactive”. For `CCc1occc(=O)c1O`, the Potency entry was “inactive”.

`CCCCC(CC)COCCO` (stereo not given): the Potency entry was “inactive”. Take `CCCSc1ccc2nc(NC(=O)OC)[nH]c2c1`: the Potency entry is “inactive”. With `O=C(O)c1ccc(CO)o1`, the Potency entry was “inactive”.

With `C=CC(=O)OCCCCCCCC`, the Potency entry is “inactive”. Turning to `C=C(C)C(=O)OCCOP(=O)(O)O`, the Potency result was “inactive”. Same read-out and setting: then `O=C(O)/C=C/c1ccccc1`, with “inactive”; and `CC#N`, with “inactive”; and `CC(C)(c1cc(Br)c(OCC(Br)CBr)c(Br)c1)c1cc(Br)c(OCC(Br)CBr)c(Br)c1` (stereo not given), with “inactive”. In the case of `CC(C)(C)C(=O)C(Oc1ccc(Cl)cc1)n1ccnc1` (stereo not given), the Potency entry was “inactive”. `Cc1ccc(-c2ccccc2C#N)cc1`: the Potency entry is “inactive”. Turning to `Cc1ccc(C(C)(C)O)cc1`, the Potency entry was “inactive”. Take `C/C(=C1\CCOC(=O)S1)N(C=O)Cc1cnc(C)nc1N`: the Potency result was “inactive”. Consider `CC(=O)CC(C)(C)C1CCCCC1`, for which the Potency result was “inactive”. As for `O=C(CCS)OCC(COC(=O)CCS)(COC(=O)CCS)COC(=O)CCS`, the Potency result is “inactive”. As for `CC1(C)CO[C@@H](CC(=O)O)CN1`, the Potency result was “inactive”. For the compound `CCN(CC#N)c1cccc(C)c1`, the Potency result was “inactive”. Regarding `CO[Si](CCCNCCC[Si](OC)(OC)OC)(OC)OC`, the Potency entry is “inactive”. `c1ccc(CNc2ncnc3c2ncn3C2CCCCO2)cc1` (stereo not given): the Potency entry was “inactive”. Same read-out and setting: the entry for `OCCCCl` is “inactive”; for `O=C(O)CONC(=O)c1ccccc1` it is “inactive”. On to `NC(=O)Nc1ccccc1`, for which the Potency result is “inactive”. Same read-out and setting: then `CC(=O)OCC1=C(C(=O)O)N2C(=O)[C@@H](NC(=O)Cc3cccs3)[C@H]2SC1`, with “inactive”; and `NC(=O)c1ccccc1Cl`, with “inactive”; and `CCC(=O)CC`, with “inactive”. Same read-out and setting: then `CC1=CCC(O)(C(C)C)CC1` (stereo not given), with “inactive”. On to `CC(C)CCCCCCCCCCCCCCC(=O)O`, for which the Potency result was “inactive”. For `CCCCCCCC/C=C\CCCCCCCC(=O)OCCCC`, the activation is -0.57% [at 13.6 µM] (inactive). In the case of `CCC/C=C/CO`, the Potency result was “inactive”.

`CCNc1nc(N)nc(Cl)n1`: the Potency entry was “inactive”.

With `CN(CCOc1ccc(CC2SC(=O)NC2=O)cc1)c1ccccn1` (stereo not given), the Potency entry is “inactive”. On the same count and under the same terms, the entry for `CCCCc1ccc2cccc(S(=O)(=O)O)c2c1` is “inactive”. The same measure, in the same setting: then `CCC(CO)(CO)CO`, with “inactive”. For `O=C(C(=O)c1ccccc1)c1ccccc1`, the Potency entry is “inactive”.
